Shown is part of a subset that was picked to be rich in hits.
Cycloheximide cs: Cycloheximide Counterscreen for Small Molecule Inhibitors of Shiga Toxin; cell reporter, cycloheximide protein synthesis inhibition counterscreen; max response, %; actives 12% (n = 300,000); AID 2314, 2010; in the data active means max response mostly above about 13%, no sharp cut-off; inactive means mostly below about 14%; further: read at 38.3 µM for the half of the compounds with a filed dose
AMA1-RON2 inh: qHTS for Inhibitors of AMA1-RON; Towards Development of Antimalarial Drug Lead: Primary Screen. Plasmodium falciparum AMA1 (3D7) - RON2 peptide interaction. AlphaScreen AMA1-biotinylated RON2 peptide binding. Potency, µM (doses to about 58.2 µM), hits mostly inhibitors. actives 0.2% (n = 360,000). AID 720542, 2013; further: nearly all actives have a fitted effect of over 45% in size
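AMA1 (3D7) with his tag at 25 nM final met compounds first, then biotinylated RON2 peptide at 25 nM; detection used donor plus acceptor beads, 10 µg/mL apiece, read by AlphaScreen after 30 min at room temperature.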
AmpC inh no detg: qHTS Inhibitors of AmpC Beta-Lactamase (assay without detergent). actives 0.52% (n = 330,000). AmpC nitrocefin hydrolysis, absorbance 480 nm, 0.0001% Triton. P00811. Potency, µM (titrated, usually from 57.1 µM), most hits filed as inhibitors; further: nearly all actives have a fitted effect of over 20% in size
Target sequence (P00811 whole entry, looked up): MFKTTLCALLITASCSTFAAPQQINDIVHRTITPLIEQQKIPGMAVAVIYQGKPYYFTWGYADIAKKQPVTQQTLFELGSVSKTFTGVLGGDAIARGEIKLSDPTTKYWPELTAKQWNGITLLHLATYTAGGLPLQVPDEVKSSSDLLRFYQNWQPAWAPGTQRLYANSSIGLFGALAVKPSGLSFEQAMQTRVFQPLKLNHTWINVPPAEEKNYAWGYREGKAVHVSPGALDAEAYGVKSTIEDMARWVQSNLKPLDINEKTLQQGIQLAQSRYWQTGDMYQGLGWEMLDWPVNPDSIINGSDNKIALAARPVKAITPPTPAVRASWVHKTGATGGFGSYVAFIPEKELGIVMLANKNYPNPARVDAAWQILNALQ
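AmpC (5.3 nM in the dispensed reagent) in 20 mM phosphate pH 7.0 with 0.01% (detergent screen) or 0.0001% Triton X-100 was preincubated with compounds for 15 min at room temperature. Nitrocefin was then added from an 800 uM solution, and hydrolysis was followed at 480 nm.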
AmpC detergent: qHTS Inhibitors of AmpC Beta-Lactamase (assay with detergent) | AmpC hydrolysis of nitrocefin, absorbance 480 nm, 0.01% Triton | P00811 | AID 485294, 2010 | Potency, µM (doses to about 114 µM), usual class: inhibitors | actives 0.041% (n = 370,000); further: nearly all actives have a fitted effect of over 25% in size
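20 mM phosphate pH 7.0 + 0.01% (detergent screen) or 0.0001% Triton X-100; 5.3 nM AmpC reagent; cpd preinc 15 min RT; nitrocefin (800 uM stock) to start; A480 q20 s × 4 min; Activity was normalised to no-enzyme and no-compound control wells.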
Shiga toxin inh: A qHTS for Small Molecule Inhibitors of Shiga Toxin. AID 2315, 2010. inhibition, % at 38.7 µM. actives 9.2% (n = 290,000). Vero cells, Shiga toxin protein synthesis inhibition reporter; in the data active means inhibition mostly above about 28%, no sharp cut-off; inactive means mostly below about 43%
SARS PLpro yeast: qHTS of Yeast-based Assay for SARS-CoV PLP; Potency, µM (series often up to 32.9 µM), usual class: activators; actives 0.19% (n = 330,000); S. cerevisiae expressing SARS-CoV PLpro, growth rescue; calls by dose curve; further: nearly all actives have a fitted effect of over 55% in size
A number is an active result; 0 = inactive; ? = inconclusive; - = no result given. Unless noted, the call rests on the fitted dose curve; in most records, active means well fitted curve in the direction sought with a large enough effect; inconclusive means small, poorly fitted or top-dose-only effect, or another doubt; inactive means no such curve, though single readings can be large; an effect the other way counts as inactive or inconclusive.

SMILES	Cycloheximide cs	AMA1-RON2 inh	AmpC inh no detg	AmpC detergent	Shiga toxin inh	SARS PLpro yeast
O=C(Cn1cccc1C(=O)c1ccccc1)NCc1ccccc1	0	0	0	0	0	0
Cc1ccc(C(=O)NC(c2ccccc2)C(Cl)Cl)cc1 (centres undefined)	15.2	0	0	0	0	0
O=C(NC(=S)Nc1ccc(Br)c(Cl)c1)C1CC1	26	0	0	?	32	?
COc1ccccc1/C=C\C(=O)NCC(=O)N/N=C/c1cccc(OC)c1O	0	0	0	0	0	0
N/C(=N\OC(=O)c1cc(Cl)ccc1Cl)c1ccncc1	26.9	0	0	0	74.2	0
COc1cc(C=C2C(=O)OC(C)(C)OC2=O)cc(Cl)c1OCC(=O)Nc1ccccc1	0	0	0	0	0	0
Cn1c(O)c(/C=C2\C=Nc3ccccc32)sc1=Nc1ccc(C(=O)O)cc1	0	0	0	0	0	0
O=C1C(NS(=O)(=O)c2ccc(Cl)cc2)=C(N2CCCCC2)C(=O)c2ccccc21	0	11µM	0	0	0	0
O=C(OCc1cc2ccccc2[nH]c1=O)c1cccc([N+](=O)[O-])c1	0	0	0	0	0	0
COc1ccc(C)cc1NC(=O)C1COc2ccccc2O1 (centres undefined)	37.6	0	0	0	103.4	0
COc1ccc(-c2nc(-c3ccc(Br)o3)no2)cc1OC	19	0	0	?	35	0
O=c1/c(=C\c2ccc(F)cc2)sc2n1CCCN=2	43	0	0	?	93	0
CN(CC(CC(=O)O)c1ccccc1)S(=O)(=O)c1ccc(Br)cc1 (centres undefined)	0	0	0	0	0	0
COc1cccc(C(=O)CSc2nnc(-c3cc(OC)cc(OC)c3)o2)c1	0	0	0	0	0	0
COc1ccccc1C1=NOC(C)(c2sc(-c3ccc(Cl)cc3)nc2C)C1 (centres undefined)	20	0	0	0	31	0
Cc1ccc(Nc2ncnc3c2nc2n3CCCC2)c(Br)c1	-	-	-	0	-	-
COc1ccc(-n2ncc(C(C)NS(=O)(=O)c3cccs3)c2C)cc1 (centres undefined)	0	0	0	0	0	0
COc1ccc2cc(-c3ccn[nH]3)ccc2c1	32	0	0	0	80	0
C/C(=N\NC(=O)c1ccc(-c2ccccc2)cc1)c1ccco1	0	0	0	?	0	0
CC(C)(C)C(=O)Nc1nc2c(s1)CN(Cc1ccccc1)CC2	44.1	0	0	0	67.2	0
O=C(NC1CCCC1)c1ccc2nc[nH]c2c1	0	0	0	0	0	0
Cc1ccc(/C=C/C(=O)N2CCc3ccccc32)o1	49.8	0	0	0	103.4	0
CSc1ccccc1N=CC1=C(O)CC(C)(C)CC1=O	0	0	0	0	0	?
CC(=NNC(=S)Nc1ccccc1)c1ccccn1	-	0	-	-	-	-
CCOc1ccc(C2C=C(c3ccccc3)Nc3nnnn32)cc1 (centres undefined)	58	0	0	?	131	0
SMILES	Cycloheximide cs	AMA1-RON2 inh	AmpC inh no detg	AmpC detergent	Shiga toxin inh	SARS PLpro yeast
Brc1cccc2sc(N3CCN(c4ccccc4)CC3)nc12	24	?	0	?	30	0
CCNC(=O)c1ccc(CSc2ccc(Cl)cc2)cc1	34	0	0	?	55	0
Cc1ccc(CNC(=O)C(NS(=O)(=O)c2cccs2)C(C)C)cc1 (centres undefined)	0	0	0	0	0	0
COc1ccccc1CC(=O)N1CCCc2cc(C)ccc21	0	0	0	0	0	0
Cc1ccc(SCc2nc(-c3ccc(C(=O)NCCc4ccc(Cl)cc4)cc3)oc2C)cc1	-	-	-	0	-	-
Cc1ccc(OCC(=O)Nc2cccc(-c3nnc(-c4ccccc4)o3)c2)c(C)c1	0	0	0	?	0	0

Assay outcomes deposited in PubChem by National Center for Advancing Translational Sciences (NCATS).
